Laboratory results taken from PubChem BioAssay (Tox21).
Records with an inconclusive call do not appear. The source made the active and inactive calls. Calls follow the shape of the dose curve; as a rule, active = well fitted cell-killing curve with a large enough effect in the repeat runs; inconclusive = weak or mixed curves; inactive = flat fitted curve, though single readings scatter.

Assay: qHTS assay to identify small molecule antagonists of the estrogen receptor beta (ER-beta) signaling pathway - cell viability counter screen (AID 1259382); also: nearly all actives have a fitted effect of over 55% in size
Details: ER-beta-UAS-bla HEK293T viability, CellTiter-Glo luminescence, 16 h; series mostly up to 92.4 µM; activity change, negative = cytotoxicity: at the top concentration
Text: U.S. Tox21 Program National Center for Advancing Translational Sciences [NCATS] NIH Chemical Genomics Center [NCGC] U.S. Environmental Protection Agency [EPA] National Institutes of Environmental Health Sciences [NIEHS] National Toxicology Program [NTP] U.S. Food and Drug Administration [FDA] Tox21 Assay Overview: Estrogen receptor (ER), a nuclear hormone receptor, plays an important role in development, metabolic homeostasis and reproduction. Two subtypes of ER, ER-alpha and ER-beta, have similar expression patterns with some uniqueness in both types. Endocrine disrupting chemicals (EDCs) and their interactions with steroid hormone receptors like ER causes disruption of normal endocrine function. To identify the compounds that inhibit ER signaling, an ER-beta-UAS-bla GripTite cell line (Life Technologies, Madison, WI, USA) containing a beta-lactamase reporter gene under the control of an UAS response element was used to screen Tox21 10K compound library. The cytotoxicity of the Tox21 compound library against the ER-beta-bla cell line was tested in parallel by measuring the cell viability using CellTiter-Glo assay in the same wells.
Tox21 Assay Protocol Summary: ER-beta-UAS-bla HEK293T cells were dispensed at 2,000 cells/4 uL of assay medium containing 2% charcoal stripped FBS per well into black wall/clear-bottom 1536-well plates using a Multidrop Combi (ThermoFisher Scientific, Waltham, MA) dispenser. After the assay plates were incubated at a 37C and 5% CO2 for 6 hr, 23 nL of compounds dissolved in DMSO, positive controls or DMSO only was transferred to the assay plate by a Pintool station (Kalypsys, San Diego, CA), followed by addition of 1 uL (1nM as final concentration) of 17-beta-estradiol (E2) in assay medium using a Flying Reagent Dispenser (FRD, Aurora Discovery, San Diego, CA). The plates were incubated at 37C and 5% CO2 for 16 hr. Then 1 uL of LiveBLAzer B/G FRET substrate was added using a Flying Reagent Dispenser, the plates were incubated at room temperature for 2 hours, and fluorescence intensity was measured by an Envision plate reader (PerkinElmer, Shelton, CT). For cell viability readout that measures cytotoxicity, 4 uL/well of CellTiter-Glo reagent was added into the assay plates using a FRD. After 30 min incubation at room temperature, the luminescence intensity in the plates was measured using a ViewLux (PerkinElmer) plate reader.
% is scaled to controls: 0 for no effect and ±100 for the full control effect.

SMILES | activity change, negative = cytotoxicity
COc1ccc(-c2cc(=O)c3c(O)cc(O[C@@H]4O[C@H](CO[C@@H]5O[C@@H](C)[C@H](O)[C@@H](O)[C@H]5O)[C@@H](O)[C@H](O)[C@H]4O)cc3o2)cc1O | 1.88% [at 42.5 µM] (inactive)
CC(=C(CCOC(=O)C(C)C)SSC(CCOC(=O)C(C)C)=C(C)N(C=O)Cc1cnc(C)nc1N)N(C=O)Cc1cnc(C)nc1N | 0.726% [at 42.5 µM] (inactive)
CC(C)(C)c1n[nH]c(=S)n(N)c1=O | -0.351% (inactive)
C[C@H](CCC(=O)O)[C@H]1CC[C@H]2[C@@H]3C(=O)C[C@@H]4CC(=O)CC[C@]4(C)[C@H]3CC(=O)[C@]12C | 14.1% [at 42.5 µM] (inactive)
C#CC(C)N(C)C(=O)Nc1ccc(Cl)cc1 (stereo not given) | -14.9% (inactive)
Nc1ccc(S(=O)(=O)Nc2ccc(Cl)nn2)cc1 | 0.695% [at 42.5 µM] (inactive)
CCC(C)(CCC(C)C)C(=O)O (stereo not given) | -3.64% (inactive)
CN(C)CCOCCO | 13.8% (inactive)
O=C1CC(c2ccc(Cl)cc2)CC(=O)N1 | 4.38% [at 42.5 µM] (inactive)
O=P(O)(O)OP(=O)(O)O | 1.51% (inactive)
O=C(NCCN1CCOCC1)c1ccc(Cl)cc1 | -1.23% [at 42.5 µM] (inactive)
Cc1cccc(C)c1NC(=O)c1ccccc1C(=O)O | 1.19% [at 42.5 µM] (inactive)
C[C@@H]1O[C@@H](O[C@@H]2[C@@H](O)[C@H](OCCc3ccc(O)c(O)c3)O[C@H](CO[C@@H]3O[C@H](CO)[C@@H](O)[C@H](O)[C@H]3O)[C@H]2OC(=O)/C=C/c2ccc(O)c(O)c2)[C@H](O)[C@H](O)[C@H]1O | 2.35% (inactive)
C=C(C)C(=O)OCCOP(=O)(O)OCCOC(=O)C(=C)C | 2.16% (inactive)
COc1cc2c(cc1OC)[C@@H]1CC(=O)[C@@H](CC(C)C)CN1CC2 | -12.8% [at 42.5 µM] (inactive)
COCCOC(=O)C1=C(C)NC(C)=C(C(=O)OC(C)C)C1c1cccc([N+](=O)[O-])c1 (stereo not given) | -1.02% [at 42.5 µM] (inactive)
COc1ccc(Br)c(C)c1 | -1.89% (inactive)
O=C(O)c1ccc(Cl)cc1Cl | 1.99% (inactive)
CC(C)C(=O)OCc1cccc(OC(=O)[C@@H]2N3C(=O)[C@@H](NC(=O)Cc4ccccc4)[C@H]3SC2(C)C)c1 | -2.2% [at 42.5 µM] (inactive)
C[C@@H](O)[C@H]1C(=O)N2C(C(=O)O)=C(SCCN=CN)C[C@H]12 | 0.884% [at 42.5 µM] (inactive)

SMILES | activity change, negative = cytotoxicity
CCCCNC1CC(C)(C)NC(C)(C)C1 | 3.4% (inactive)
O=C(O)Cc1cn(-c2ccccc2)nc1-c1ccc(Cl)cc1 | -16% [at 42.5 µM] (inactive)
CC(C)NCC(O)COc1ccc(COCCOC(C)C)cc1 (stereo not given) | -3.37% [at 42.5 µM] (inactive)
CCCCCCCC/C=C\CCCCCCCC(=O)OCCCC | -4.71% [at 19 µM] (inactive)
Cc1cccc(OCC(O)CNC(C)(C)C)c1C (stereo not given) | -11.6% [at 42.5 µM] (inactive)
CC(C)(C)OC(=O)c1ccc(O)cc1 | -1.22% (inactive)
COc1ccc2c(c1)C(=O)N(CCc1ccc(S(=O)(=O)NC(=O)NC3CCCCC3)cc1)C(=O)C2(C)C | -20.5% [at 42.5 µM] (inactive)
O=C(CS(=O)Cc1ccco1)NC/C=C\COc1cc(CN2CCCCC2)ccn1 (stereo not given) | 4.04% [at 42.5 µM] (inactive)
CCCCOC(=O)c1ccccc1 | 3.44% (inactive)
CN(C)c1ccc(C=O)cc1 | 2.83% (inactive)
BrCCCCCBr | 3.26% (inactive)
COc1ccc(C2CNC(=O)C2)cc1OC1CCCC1 (stereo not given) | 0.707% [at 42.5 µM] (inactive)
O=C(CCNNC(=O)c1ccncc1)NCc1ccccc1 | 4.53% [at 42.5 µM] (inactive)
Cc1cc(Cl)c(C)cc1Cl | 9.29% (inactive)
COc1nccnc1NS(=O)(=O)c1ccc(N)cc1 | 0.802% [at 42.5 µM] (inactive)
N#Cc1ccc(C(=O)O)cc1 | -11.7% (inactive)
CC(C)CC(C)CC(C)CC(C)COC(=O)c1ccccc1C(=O)OCC(C)CC(C)CC(C)CC(C)C (stereo not given) | 5.19% (inactive)
CCOC(=O)c1ccc(OC(=O)CCCCCN=C(N)N)cc1 | 7.81% [at 42.5 µM] (inactive)
COc1ccc2c(c1OC)C(=O)O[C@@H]2[C@H]1c2c(cc3c(c2OC)OCO3)CCN1C | -0.215% [at 42.5 µM] (inactive)
CC(CN)CC(C)(C)CCN (stereo not given) | 0.63% [at 240 µM] (inactive)
